ALOX12 inh = inhibitors of human 12S-lipoxygenase ALOX12. purified 12hLO, xylenol orange hydroperoxide absorbance. 580,000 compounds, 1.1% hits. Potency, µM (top dose mostly 108 µM), hits mostly inhibitors. AID 1671190
Target sequence (P18054 whole entry, looked up): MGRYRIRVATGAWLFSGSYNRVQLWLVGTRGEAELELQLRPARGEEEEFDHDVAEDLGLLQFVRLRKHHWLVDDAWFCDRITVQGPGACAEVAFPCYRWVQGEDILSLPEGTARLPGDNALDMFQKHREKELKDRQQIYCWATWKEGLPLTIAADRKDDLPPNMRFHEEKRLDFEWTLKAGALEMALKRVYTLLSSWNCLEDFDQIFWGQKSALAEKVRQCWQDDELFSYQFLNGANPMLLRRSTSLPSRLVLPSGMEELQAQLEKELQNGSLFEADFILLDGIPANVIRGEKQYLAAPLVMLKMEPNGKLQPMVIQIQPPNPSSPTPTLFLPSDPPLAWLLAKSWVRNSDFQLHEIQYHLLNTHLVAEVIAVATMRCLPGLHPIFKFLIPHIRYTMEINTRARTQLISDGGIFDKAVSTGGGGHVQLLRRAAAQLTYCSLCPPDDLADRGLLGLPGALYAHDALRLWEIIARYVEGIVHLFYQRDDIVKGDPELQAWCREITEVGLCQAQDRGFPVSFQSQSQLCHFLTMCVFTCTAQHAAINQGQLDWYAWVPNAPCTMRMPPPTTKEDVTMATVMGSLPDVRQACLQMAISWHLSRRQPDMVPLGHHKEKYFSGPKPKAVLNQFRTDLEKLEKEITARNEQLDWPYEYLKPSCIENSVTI
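Purified human 12hLO (150 nM final) in 25 mM Hepes, 0.01% Triton X-100, pH 7.0 was preincubated 15 min at room temperature with compound. Then 40 uM arachidonic acid was added, 30 min. Hydroperoxide was read by Fe-XO absorbance ratio 573/405 nm.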
MCF10A rerep = induces DNA re-replication in MCF 10a normal breast cells; Potency, µM (series often up to 46.1 µM), usual class: activators; MCF 10A DNA re-replication, Hoechst nuclear intensity, 48 h; 350,000 compounds, 2.9% hits; further: nearly all actives have a fitted effect of over 50% in size
KB-V1 MDR tox = KB-V1 MDR subline cytotoxicity. KB-V1 MDR cells viability, CellTiter-Glo, 72 h. Potency, µM (top dose mostly 46.1 µM), hits mostly cytotoxic. 400,000 compounds, 3.4% hits. AID 1347076; further: nearly all actives have a fitted effect of over 60% in size
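Cytotoxicity via CellTiter-Glo luminescence after 72 h compound exposure at 37 degrees C. Cells: drug-selected KB-V1 line, DMEM phenol-red free plus 10% FBS. Compounds tested at multiple concentrations; normalized data fitted to concentration-effect curves.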
KB-3-1 tox = KB-3-1 parental cell cytotoxicity; KB-3-1 viability, CellTiter-Glo ATP luminescence, 72 h; Potency, µM (doses to about 46.1 µM), usual class: cytotoxic; 400,000 compounds, 1.4% hits; AID 1347075; further: nearly all actives have a fitted effect of over 60% in size
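Screening of KB-3-1 cells (DMEM, 10% FBS, phenol-red free) ran from lowest to highest compound concentration; after 72 h at 37 °C viability was read luminescently and curves fitted.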
SW480 rereplic = DNA re-replication induction in SW480 cells; SW480 DNA re-replication, Hoechst DNA content imaging, 48 h; Potency, µM (doses to about 46.1 µM), most hits filed as activators; 340,000 compounds, 1.8% hits; further: nearly all actives have a fitted effect of over 55% in size
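Treated cells incubate 48 hr (37 C, 5% CO2), are stained 40 min with Hoechst, and nuclear fluorescence is enumerated; a rise in nuclei with high DNA signal marks re-replication.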
PINK1 modulator = modulators of PINK1 expression. Potency, µM (doses to about 76.6 µM), most hits filed as activators. AID 624263. 410,000 compounds, 0.2% hits. PINK1 immunofluorescence, high-content cytometry, 24 h; active means well fitted activation curve with a large enough effect; inconclusive means small, poorly fitted or top-dose-only effect; cell line not stated here; further: nearly all actives have a fitted effect of over 65% in size
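Stable cell line treated 24 h with compounds at 5 concentrations (CCCP controls), then fixed and immunostained for PINK1 plus nuclear and cell stains; PINK1 immunofluorescence quantified by laser-scanning microplate cytometry.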
Numbers stand for hits; – = inactive; ? = inconclusive; · = no result shown; [ ] = dose if it differs, or a comment. This is a sample that favours compounds with a hit; in the whole collection about 5.8% have one here. Unless noted, the call rests on the fitted dose curve; in most records, active means well fitted curve in the direction sought with a large enough effect; inconclusive means small, poorly fitted or top-dose-only effect, or another doubt; inactive means no such curve, though single readings can be large; an effect the other way counts as inactive or inconclusive.

SMILES | ALOX12 inh | MCF10A rerep | KB-V1 MDR tox | KB-3-1 tox | SW480 rereplic | PINK1 modulator
O=C(CSc1ccc(F)cc1)OCc1nc2ccsc2c(=O)[nH]1 | – | · | · | · | · | ·
CCC(=O)N(CCC(c1ccco1)C(C)C)Cc1ccccc1 (stereo unspecified) | – | – | – | – | –[9.22 µM] | –
COc1ccc(CCn2c(NN=C(C)C)nc3c2c(=O)[nH]c(=O)n3C)cc1 | – | – | – | – | – | –
O=S(=O)(Nc1ccc(N2CCCCC2)cc1)c1ccccc1 | – | – | 21µM | – | – | –
COC(=O)C(=Nc1ccccc1)/C(C(=O)C(=O)N(C)c1ccccc1)=C(\O)c1ccccc1 | 12.6µM | – | ? | – | – | –
COCCn1c(C)cc(C(=O)CSc2nncn2-c2ccccc2)c1C | – | – | 10µM | – | – | –
CC(Sc1nc2cc(S(=O)(=O)N3CCCCC3)ccc2o1)C(=O)Nc1ccc(F)cc1 (stereo unspecified) | – | · | · | · | · | ·
CCN(CC(=O)Nc1ccccc1OC)C(=O)c1cc(-c2ccccc2)nn1-c1ccccc1 | – | ? | – | – | ? | –
O=S(=O)(Nc1ccc(N2CCOCC2)cc1)c1ccccc1 | – | – | – | – | – | –
Cc1nnc(SCc2nnc(-c3cccs3)o2)n1C1CCCCC1 | – | – | ? | – | – | –
O=C(C[n+]1cc(-c2ccccc2)n2c1CCC2)Nc1nc(-c2ccc(F)cc2)cs1 | ? | – | – | 20.6µM | – | –
Cc1ccsc1C(=O)N1CCC(n2nccc2NC(=O)c2cccc(F)c2)CC1 | – | · | · | · | · | ·
O=C(Cc1cccs1)Nc1nc2c(s1)CCCC2 | – | ? | 11.6µM | ? | – | –
Cc1cccc(Cn2c(-c3ccccc3)nc3ccccc32)c1 | – | · | – | ? | · | –
CCCn1c(C2CCCN2c2nc(-c3ccc(C)cc3)cs2)nc2ccccc21 (stereo unspecified) | – | ? | ? | 18µM | ? | –
CC(C)c1ccc(Nc2n[nH]c(=S)s2)cc1 | 6.3µM | · | – | – | · | –
Cc1cccc(NC(=O)c2cc([N+](=O)[O-])ccc2NC2CCCCC2)c1 | – | – | 13µM | – | – | –
COc1cc(/C=N/N(c2ccccc2)c2ccccc2)ccc1O | – | ? | – | ? | ? | –
CCSC1=N/C(=C\c2ccccc2)C(=O)N1 | – | – | – | – | – | ?
O=C(O)CCN1C(=O)/C(=C\c2ccncc2)SC1=S | – | – | – | – | – | –
CCCc1nn2c(=O)cc(COc3cccc(NC(=O)c4cccs4)c3)nc2s1 | – | · | · | · | · | ·
O=C(CC(=O)NCc1ccccc1)NCc1ccccc1 | – | – | – | – | – | –
CCCCS(=O)(=O)/C=C\C=C/S(=O)(=O)CCCC | · | ? | – | 7.31µM | ? | –
COc1ccc(Cn2c(SCc3cc(C)ccc3C)nc3cc(OC)c(OC)cc3c2=N)cc1 | ? | 3.7µM | 11µM | ? | ? | ·
O=C(Nc1ccc(NC(=O)c2ccccn2)cc1)C(=O)Nc1ccc2c(c1)OCCO2 | – | – | – | – | – | –
SMILES | ALOX12 inh | MCF10A rerep | KB-V1 MDR tox | KB-3-1 tox | SW480 rereplic | PINK1 modulator
CC(=O)Nc1ccc(NC(=O)COc2ccc3c(C)cc(=O)oc3c2)cc1 | – | · | · | · | · | ·
CCc1ccc(Nc2nnc(SCC(=O)Nc3cccnc3Cl)s2)cc1 | – | – | 16.4µM | – | – | –
C=CC[n+]1c(-c2ccc(OCC)cc2)csc1NNC(=O)Nc1ccccc1 | – | – | 18.4µM | 18.4µM | – | –
Clc1cccc(Nc2ncnc3ccc(Br)cc23)c1 | – | – | ? | – | – | –
CC1CCN(c2ccc(NC(=O)c3cccnc3)cc2)CC1 | – | – | 18.4µM | – | – | –
CCC[C@H]1CN(C(=O)c2cccc(N3CCOCC3)c2)C[C@@H]1N | – | · | · | · | · | ·
C=CCn1c(SCC(=O)c2[nH]c(C)c(C(=O)OCC)c2C)nc2scc(-c3ccc(OC)c(OC)c3)c2c1=O | – | 3.3µM | ? | – | 13µM | –
CC(=O)Nc1ccc(/C(C)=N/NC(N)=S)cc1 | 28.2µM | · | · | · | · | ·
C=C(C(=O)c1ccccc1)C(C)C(=C)C(=O)c1ccccc1 | – | 2.91µM | 3.26µM | ? | 7.31µM | –
O=C(Cc1ccccc1)Nc1ccc(O)c(-c2nc3ccccc3o2)c1 | – | · | · | · | · | ·
CCc1nc2c(OCCn3cccc3)cccn2c1N(C=O)Cc1ccc(OC)cc1 | – | · | ? | – | · | –
COC(=O)c1ccc(NC(=O)c2cccc(N3C(=O)C4C5C=CC(C6CC56)C4C3=O)c2)cc1 (stereo unspecified) | – | 16.4µM | ? | ? | – | –
Cc1ccccc1CCNC(=O)Cn1cc(C(N)=O)c2ccccc21 | – | · | · | · | · | ·
CCOC(=O)c1sc(Nc2nc(C)cc(OC)n2)nc1C | – | – | – | – | – | –
COc1ccc2c(c1)O[C@@H](c1cccc(C(F)(F)F)c1)[C@H](O)C2=O | · | – | · | · | 21µM | ·
Oc1ccc(C(=S)N2CCCCC2)cc1Cl | – | – | 18.4µM | – | – | –
CN(CC1CCCO1)S(=O)(=O)c1ccc(C(=O)Nc2nc(-c3ccccn3)cs2)cc1 (stereo unspecified) | · | – | – | 4.1µM | – | –
Cc1ccc(C)c2sc(N3CCN(C(=O)c4ccc([N+](=O)[O-])o4)CC3)nc12 | – | 9.2µM | ? | ? | ? | –
Cc1ccc(N=Nc2c(N)nn(-c3ccccc3)c2N)cc1 | – | 15µM | 6.5µM | ? | 13µM | –
Cc1c(N=Nc2c(-c3ccc([N+](=O)[O-])cc3)[nH]n(C(N)=S)c2=O)cccc1[N+](=O)[O-] | ? | ? | 16.4µM | 20.6µM | ? | 3.16µM
O=C(NCc1ccccn1)C1CC(c2ccc(Cl)c(Cl)c2)=NO1 (stereo unspecified) | – | 11.2µM | ? | ? | – | –
Cc1nc(SCC(=O)c2cc3ccccc3oc2=O)c(C#N)c(-c2cccs2)c1C(=O)Nc1ccccc1 | – | – | – | – | ? | 40µM
Cc1ccn2c(NC3CCCCC3)c(-c3cccc(-c4cccc(Cl)c4)c3)nc2c1 | – | 21µM | – | – | ? | ?
CN1c2cc(C(=O)Nc3cccc(Cl)c3)ccc2C(=O)N2CCCCC21 (stereo unspecified) | – | · | · | · | · | ·
CC(=O)C1CCC2C3CCC4CC(=O)CCC4(C)C3C=CC12C (stereo unspecified) | – | – | – | – | – | –
CCCCn1c(=O)[nH]c(=O)c2c1nc(COC(=O)c1ccccc1)n2CCC(C)C | – | · | · | · | · | ·
CC[N+]1(C)CCC(O)(/C=C/c2ccccc2)C(C(=O)/C=C/c2ccccc2)C1 (stereo unspecified) | – | ? | ? | ? | 21µM | –
CC(C)CCn1c(NCCCO)nc2c1c(=O)[nH]c(=O)n2C | – | · | · | · | · | ·
N#Cc1c(-c2ccccc2)nc(-c2ccccc2)nc1N1CCOCC1 | – | ? | – | – | – | –
